# MCL1-BIM inh = disrupts human MCL1 binding to BIM-BH3 peptide; 320,000 compounds, 0.68% hits; AID 2057; inhibition, % at 10.9 µM; Q07820; GST-MCL1 / FITC-Bim-BH3 fluorescence polarization;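 active = inhibition above the mean inhibition of all tested compounds plus 3 SD, set per campaign, cut at about 40% in these data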;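 note: 0% = DMSO wells and 100% = unlabeled Bim-BH3 peptide control; higher means more loss of mP so more displacement of Bim peptide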
# Target sequence (Q07820 whole entry, looked up): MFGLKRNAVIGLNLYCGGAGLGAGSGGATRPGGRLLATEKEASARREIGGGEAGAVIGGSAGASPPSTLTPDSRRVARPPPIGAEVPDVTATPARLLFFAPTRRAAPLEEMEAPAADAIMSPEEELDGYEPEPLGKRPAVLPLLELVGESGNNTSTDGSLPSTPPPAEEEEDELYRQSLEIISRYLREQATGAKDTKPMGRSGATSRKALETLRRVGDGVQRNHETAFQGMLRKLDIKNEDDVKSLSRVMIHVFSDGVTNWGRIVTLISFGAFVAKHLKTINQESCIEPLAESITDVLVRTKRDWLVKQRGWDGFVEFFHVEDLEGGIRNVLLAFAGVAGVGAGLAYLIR
# BCLXL inh = Bcl-xL (human) inhibition; Q07817; 320,000 compounds, 0.7% hits; GST-Bcl-xL / FITC-Bim BH3 peptide fluorescence polarization; inhibition, % at 10.9 µM;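 active = inhibition above the mean of all tested compounds plus 3 SD, cutoff set per campaign, cut at about 30% in these data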;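 note: 0% = DMSO wells and 100% = unlabeled Bim-BH3 peptide competitor; inhibitors lower millipolarization by displacing the labeled peptide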
# EBV gp42 block = EBV gp42 inhibition; Q1HVG2; 220,000 compounds, 0.42% hits; AID 1085; Fluorescence polarization binding assay, mP read-out; inhibition, % (tested at 21.74 µM); in the data active = inhibition above about 50%
# Target sequence (Q1HVG2 whole entry, looked up): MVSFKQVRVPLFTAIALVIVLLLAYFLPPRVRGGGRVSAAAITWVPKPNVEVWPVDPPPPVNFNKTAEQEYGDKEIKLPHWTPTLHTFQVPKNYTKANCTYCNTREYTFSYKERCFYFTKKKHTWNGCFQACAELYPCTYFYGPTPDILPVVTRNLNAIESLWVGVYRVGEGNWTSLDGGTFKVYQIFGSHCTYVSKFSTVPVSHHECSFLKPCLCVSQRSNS
# MEX-5 binding = C. elegans MEX-5 TCR-2 RNA binding activity; MEX-5/FITC-TCR2 RNA binding, fluorescence polarization; stronger effect = lower value; activity score (negative = inhibition of binding), % at 10 µM; 300,000 compounds, 0.38% hits; AID 1832;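 active = inhibition past about -25% in most replicates, and total fluorescence under double the plate's negative control median, limit read from the data; inconclusive = replicates evenly split on the limit, or fluorescence at least double controls; inactive = too little inhibition in most replicates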;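 note: 0% = DMSO and -100% = 5 µM competing unlabeled TCR2 RNA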
# eLon inh = E. coli protease La inhibition | P0A9M0 | purified E. coli Lon protease, fluorescence polarization | inhibition, % at 7.94 µM | 360,000 compounds, 0.42% hits | AID 602123; in the data active = inhibition above about 13%, passing the limit was not always enough;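 note: 0% = enzyme with probe and DMSO and 100% = no enzyme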
# GLD-1 RNA inh = GLD-1-TGE RNA interaction inhibition (C. elegans) | purified GLD-1 + fluorescein TGE RNA, fluorescence polarization | inhibition, % at 5.96 µM | 320,000 compounds, 0.44% hits | AID 2280;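 active = percent inhibition above a per-plate cutoff, the plate mean of test compounds plus 3 SD, cut at about 30% in these data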;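 note: 0% = DMSO wells with GLD-1 and probe and 100% = wells lacking GLD-1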
# Bcl-xL conf = counter-screen for MCL1 inhibitors: confirmation of human Bcl-xL inhibitors; shares compounds with MCL1-BIM inh; GST-Bcl-xL / FITC-Bim BH3 peptide FP binding; inhibition, % at 10.9 µM; 1,700 compounds, 54% hits;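 active = inhibition above a cutoff equal to the mean inhibition of all tested compounds plus 3 SD, cut at about 30% in these data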;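 note: 0% = DMSO wells and 100% = unlabeled Bim BH3 control peptide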
# MCL1 inh confirm = MCL1-BIM-BH3 interaction inhibition, confirmation | shares compounds with MCL1-BIM inh | GST-MCL1 / FITC-Bim-BH3 fluorescence polarization | inhibition, % at 10.9 µM | 1,700 compounds, 61% hits | AID 2168;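 active = inhibition above the average of all tested compounds plus 3 SD, cut at about 40% in these data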;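 note: 0% = DMSO wells and 100% = unlabeled Bim-BH3 control peptide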
# * = called active by the depositor; ? = inconclusive; / = no result shown; + = active, no number. This is a sample that favours compounds with a hit; in the whole collection about 1.4% have one here.
SMILES,MCL1-BIM inh,BCLXL inh,EBV gp42 block,MEX-5 binding,eLon inh,GLD-1 RNA inh,Bcl-xL conf,MCL1 inh confirm
COc1ccc(/C=N/NC(=O)COc2ccc3ccccc3c2)c(C(=O)O)c1OC,-1.5,0.2,2.2,-0.4,3.0,6.6,/,/
Cc1ccc(C(=O)CCC(=O)N2CCC(C(N)=O)CC2)s1,-4.5,-0.4,/,/,0.6,2.2,/,/
Cc1cccc(C(=O)N(C(=O)c2cccc(C)c2)N(C)C)c1,/,/,/,/,-1.2,/,/,/
NC(=O)CN1C(=O)C(=O)N(Cc2ccc(Cl)cc2)C1=O,5.5,4.4,/,5.0,-6.0,3.2,/,/
Cc1ncc(CO)c(CO)c1OCC(O)CN1CCN(c2ccc(F)cc2)CC1 (stereo not given),/,/,/,/,3.5,/,/,/
N=c1c2cn[nH]c2nc(SCC(=O)c2ccc(Br)cc2)n1-c1ccc(Br)cc1,0.2,-3.1,-21.7,-6.5,-0.1,0.0,/,/
COc1ccc2nc(-n3c(O)c(C4=c5ccccc5=NC4=O)[nH]c3=S)sc2c1,67.5*,14.6,115.1*,0.2,3.0,1.6,32.6*,91.7*
Cc1ccc(C2=NS(=O)(=O)N(C)C(C(=O)N3CCOCC3)=C2)cc1,1.3,-0.1,/,4.0,7.0,-4.1,/,/
CC(=O)c1ccc(NC(=O)C(Cc2ccccc2)n2cccc2)cc1 (stereo not given),5.5,4.1,7.6,/,0.4,3.0,/,/
O=C(c1ccc2nc(-c3ccco3)c(-c3ccco3)nc2c1)N1CCN(c2ncccn2)CC1,80.8*,38.4*,44.8,-5.1,4.3,14.9,34.9*,50.2*
Cc1cc(/C=C2\SC(=S)N(C)C2=O)c(C)n1-c1cccc(O)c1,-30.1,-13.4,24.7,-0.9,-48.8,-31.7,/,/
Cc1c(C(=O)N2CCCCC2)oc2ccc(Br)cc12,0.0,-0.2,/,0.9,-7.4,-1.7,/,/
CCOc1ccc2nc(NC(=O)c3ccccn3)sc2c1,55.8*,-4.5,-5.9,-2.6,-5.3,-4.8,-1.6,-3.5
Cc1cc(C)c(NC(=O)CS(=O)CC(=O)Nc2ccc(F)cc2F)c(C)c1 (stereo not given),-1.9,-0.6,-14.8,0.5,-4.4,2.4,/,/
Nc1nc(-c2ccco2)nn1S(=O)(=O)c1ccc(Cl)cc1,1.6,1.9,11.0,-1.3,0.7,-1.8,/,/
COC(=O)CC1C(=O)NCCN1C(=O)c1cc([N+](=O)[O-])ccc1Cl (stereo not given),9.1,0.3,/,0.1,-9.9,3.8,/,/
O=C(C[n+]1cccc2ccccc21)c1ccc(Br)cc1,-1.1,2.4,/,4.9,-10.8,-5.2,/,/
CN(C(=O)c1nn(C)c2c1CS(=O)(=O)c1ccccc1-2)c1cccc(Cl)c1,3.9,6.2,/,0.3,-1.5,6.1,/,/
CCOCCCNc1nc2c(C)cccn2c(=O)c1/C=C1\SC(=S)N(CC(C)C)C1=O,-47.8,-27.8,104.0*,-2.1,-42.0,-25.2,/,/
O=C(CSc1ccc(-c2ccco2)nn1)c1ccccc1,41.7*,22.1,-7.1,0.8,3.6,2.7,21.0,24.4
CSCC(C)N1CCC(n2nccc2NC(=O)c2ccc3c(c2)OCO3)CC1 (stereo not given),22.2,26.5,/,-3.3,5.1,18.6,/,/
CCOc1ccc(/C=C/C(=O)Nc2ccc(OC)cc2[N+](=O)[O-])cc1,83.2*,56.8*,6.9,?,5.6,63.0*,59.9*,68.5*
O=C(COC(=O)c1cnccn1)Nc1c(Cl)cc(Cl)cc1Cl,-2.8,2.3,/,/,-21.9,-0.4,/,/
CC(=O)Oc1ccc2c(=O)c(Oc3ccccc3)coc2c1OC(C)=O,49.9*,15.0,-10.9,-1.8,1.8,-1.9,20.2,39.5
O=C(O[C@@H]1OC2COC(=O)c3cc(O)c(O)c(O)c3-c3c(cc(O)c(O)c3O)C(=O)O[C@@H]([C@H]1O)[C@@H]2O)c1cc(O)c(O)c(O)c1,91.2*,61.8*,-14.3,-67.3*,32.8*,15.5,74.0*,87.4*
SMILES,MCL1-BIM inh,BCLXL inh,EBV gp42 block,MEX-5 binding,eLon inh,GLD-1 RNA inh,Bcl-xL conf,MCL1 inh confirm
CSCC(C)N1CCC(N2CCC(C(=O)NCc3ccccn3)CC2)CC1 (stereo not given),40.2*,33.0*,/,?,-11.5,17.6,/,/
CCCCNC(=O)c1ccc2nc(-c3ccco3)c(-c3ccco3)nc2c1,59.5*,40.6*,10.0,-0.4,2.1,7.9,25.4,34.7
Cc1sc(NC(=O)CSc2n[nH]c(N)n2)c(C#N)c1C,/,/,/,/,-13.4,/,/,/
c1cc(-c2nnc3n2CCCCC3)ccn1,83.9*,-4.6,-1.7,1.7,-9.8,-5.9,10.4,10.3
COc1cc2c3nnc(-c4ccc(F)cc4)c-3cn(Cc3ccccc3)c2cc1OC,68.4*,82.4*,-43.6,?,-5.4,-1.6,63.8*,63.1*
Cc1ccc2c(c1)C1(C(=O)N2)N2CCCC2C(C(=O)c2ccc3ccccc3c2)C12C(=O)Nc1ccccc12 (stereo not given),/,/,-5.8,/,-15.7,/,/,/
CSc1ccccc1-c1nnc(-c2ccc(Cl)c(Cl)c2)o1,43.1*,8.2,9.4,-1.7,3.1,5.2,5.9,-6.6
C/C(=N\Nc1ncnc2sc(C)c(C)c12)c1ccccn1,100.5*,100.6*,/,?,-25.1,25.1,+,+
COc1cccc(-c2nc(-c3ccccn3)no2)c1OC,0.5,5.8,-2.8,-1.7,4.2,-3.7,/,/
COCCN(CCOC)S(=O)(=O)c1ccc(C(=O)Nc2c(C)n(C)n(-c3ccccc3)c2=O)cc1,-3.5,0.4,-16.8,2.4,-4.2,4.7,/,/
O=C(c1cccc(N2C(=O)c3ccccc3C2=O)c1)N1CCCCCC1,0.5,-0.6,-3.0,0.3,-11.5,0.4,/,/
COc1ccc(C(OC(=O)c2ccco2)C(=O)NC(C)(C)C)cc1OC (stereo not given),/,/,/,/,-6.3,/,/,/
O=C(CSc1nnc(SCc2ccccc2)s1)N/N=C/C=C/c1ccco1,57.7*,9.0,68.2*,1.5,-11.2,5.1,22.9,66.6*
O=S(=O)(Nc1nc2ccccc2nc1-[n+]1cccc(N=C([O-])c2ccccc2Cl)c1)c1ccccc1,84.1*,71.2*,74.3*,-9.2,/,12.7,59.6*,90.2*
O=C(O)c1ccc(-n2cccc2/C=C2/SC(=O)N(CC(=O)N3CCCC3)C2=O)cc1,54.6*,14.2,/,-21.1,-5.7,1.3,18.5,49.9*
C=CCn1c(Cc2ccccc2)n[nH]c1=S,5.7,-3.1,-19.9,-0.7,4.1,3.3,/,/
O=C(c1ccc(CNS(=O)(=O)c2cccc(Cl)c2)cc1)N1CCCCC1,-3.0,-1.9,/,0.7,-11.0,2.6,/,/
COc1ccc(CN2C(=O)Cc3c2nc(N)c2c(N)nc(N4CCCCC4)c(C#N)c32)cc1,65.8*,44.5*,20.7,-2.5,/,16.1,5.6,-4.4
COc1cc(-c2nc3ccc(C)cn3c2NCc2ccccc2)ccc1-c1cccc(Cl)c1,/,/,/,/,-13.1,4.9,/,/

# Compound activity (PubChem BioAssay)
